Measured values from PubChem BioAssay AID1794844 (National Center for Advancing Translational Sciences (NCATS), 2023).
Among all 2,800 compounds or so, fewer than 10 were called active. Not shown: some 7% with an inconclusive outcome. The call rests on the fitted dose curve; in most records, active means well fitted inhibition curve with a large enough effect; inconclusive means small, poorly fitted or top-dose-only effect; inactive means no such curve, though single readings can be large or run the other way. Not all results are given here. Entries that show only a call come without a potency.

Each molecule was assayed against Metallo-beta-lactamase type 2 (Klebsiella pneumoniae) (UniProt C7C422) (assay: qHTS to identify inhibitors of the New Delhi Metallo-beta-lactamase (NDM): Nitrocefin screen against the machine-based learning selections.). Conditions: NDM-1 enzyme, nitrocefin hydrolysis, absorbance 485 nm; series mostly up to 38.4 µM.
Chain of Metallo-beta-lactamase type 2 (Klebsiella pneumoniae) (C7C422 whole entry, looked up): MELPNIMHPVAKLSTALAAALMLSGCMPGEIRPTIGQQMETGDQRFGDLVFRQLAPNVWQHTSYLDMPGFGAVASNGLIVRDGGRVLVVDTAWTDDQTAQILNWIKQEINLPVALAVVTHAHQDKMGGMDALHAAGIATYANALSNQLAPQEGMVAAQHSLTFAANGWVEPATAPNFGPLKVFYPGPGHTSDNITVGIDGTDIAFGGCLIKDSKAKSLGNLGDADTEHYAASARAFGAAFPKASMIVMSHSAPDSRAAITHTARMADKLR
Excerpt: Assay Submitter (PI): James Inglese Ph.D., Patricia Dranchak Ph.D., Mahesh Aitha Ph.D. Assay Development and Screening Technology Laboratory (ADST) National Center for Advancing Translational Sciences (NCATS), Rockville, MD National Institute of Health (NIH), Bethesda, Maryland The metallo-beta-lactamases (MBL) are a main antibiotic resistance mechanism evolved by bacteria. There is an urgent clinical need for MBL inhibitors to mitigate this growing threat. To support a machine-based learning study, qHTS has been used to experimentally test inhibitors identified by prediction tools.
PROTOCOL TABLE (as described by Inglese et al., 2007) SEQUENCE No. (e.g., 1, 2, 3, etc.); […] (e.g., enzyme, Incubation, Reagent, etc.); VALUE; DESCRIPTION Primary Screen 1; NDM-1; 4 uL of 3 nM enzyme [2 nM final] in 50 mM HEPES (pH 7.0), 1 uM […], 0.01% Tween20; Use BioRaptr to dispense into two sets of Aurora black, clear bottom high base 1536-well plates 2; Compounds; 23 nL; Use Pin Tool (Wako) to transfer DMSO control and library compounds in DMSO 3; Incubate; >30 min 4a; Reagent; 2 uL of 50 uM nitrocefin [16.7 uM final] to one set of assay plates 4b; Reagent; 2 uL of 150 uM meropenem [50 uM final] to second set of assay plates 5a; Incubate; 15 min 5b; Incubate; 30 min 6a; Detector; Absorbance at 485 nm (bandwidth = 5 nm, 25 flashes/well) on Tecan Infinity 6b; Detector; Absorbance at 300 nm (bandwidth = 5 nm, 25 flashes/well) on Tecan Infinity NOTES (numbers refer to sequence above) 1; Column 1 of each plate received assay buffer without enzyme and columns 2-48 received enzyme for a final assay concentration of 2 nM. 2; Control plate contained DMSO in columns 1, 2, 3, and 4. 3; Compound interaction with enzyme. 4; Nitrocefin and meropenem substrates were prepared in the same assay buffer as step 1 for a final assay concentration of 16.7 uM and 50 uM, respectively, and added to all wells across respective sets of assay plates. 5; Default reader settings were applied for absorbance read at 485 nm (nitrocefin) or 300 nm (meropenem), bandwidth = 5 nm, 25 flashes/well. References: Inglese J, Shamu CE, Guy RK. 2007. Reporting data from high-throughput screening of small-molecule libraries. Nat Chem Biol. doi:10.1038/nchembio0807-438 Yasgar A, Shinn P, Jadhav A, Auld D, Michael S, Zheng W, Austin CP, Inglese J, Simeonov A. 2008. Compound Management for Quantitative High-Throughput Screening. J Lab Autom 13:79 - 89. doi:10.1016/j.jala.2007.12.004
Potency means the concentration at half of the fitted maximal effect.

SMILES | Potency
O=C(c1ccc(Cn2cnnn2)cc1)N1CCC2(CC1)[C@H](O)C[C@@H]2OCCO | inactive
Cc1ccc(CN2CC[C@@H](CO)N(C)c3cccnc3C2)s1 | inactive
Oc1ccccc1CN1CCOC[C@H]1c1ncc(-c2cccc(Cl)c2)[nH]1 | inactive
CC(C)(C)CC(=O)N1CC[C@H]2CC(=O)N(Cc3cccnc3)CC[C@H]2C1 | inactive
Cc1ccc(C)c(-c2cc(C(=O)N3CCCC3c3nncn3C(C)C)[nH]n2)c1 (configuration not stated) | inactive
O=C1CO[C@H]2CN(c3nccc(C(F)(F)F)n3)C[C@H]2N1Cc1ccc(F)cc1 | inactive
CC1(C(=O)NCCc2ccccn2)CCc2cnc(NCc3ccccc3)nc21 (configuration not stated) | inactive
O=C(Nc1ccc([C@H]2OCC(=O)N(C3CCOCC3)[C@@H]2CO)cc1)c1cnccn1 | inactive
O=C(c1cccnc1)N1CC[C@H](c2nnc(Cc3ccccc3)o2)C1 | inactive
N[C@@H]1CCN(Cc2ccccc2OCc2ccc(Cl)cc2)C[C@H]1O | inactive
Cc1cnc(C(=O)N2CCCC(c3nc(-c4cccnc4)no3)CCNC(=O)CC2)cn1 (configuration not stated) | inactive
CCOCCn1nc(C)cc1C(=O)N1C[C@@H](C)[C@](O)(C2CC2)C1 | inactive
COc1ccccc1-n1cc(C(=O)NC[C@@H]2C[C@H](F)CN2)cn1 | inactive
CN1CCCC1c1nc(C2CN(C(=O)c3ccsc3)C2)no1 (configuration not stated) | inactive
CN1C(=O)CC(C(=O)O)C12CCN(C(=O)CCc1cccnc1)CC2 (configuration not stated) | inactive
O=C(Nc1ccccc1)O[C@@H]1CO[C@H]2[C@@H]1OC[C@@H]2NC(=O)c1ccc(C(F)(F)F)cc1 | inactive
O=C(O)c1cccc(-c2n[nH]c3c2CC(=O)N(c2ccccc2)C3)c1 | inactive
COc1ccccc1CCC(=O)NCc1nnc2ccc(-c3ccc(C)cc3)nn12 | inactive
O=C(c1cc(-c2ccc(O)cc2)n[nH]1)N1CCCC(CCc2ccc(F)cc2)C1 (configuration not stated) | inactive
CN(C)c1ccc(-c2nnnn2[C@H]2CO[C@H]3[C@@H]2OC[C@@H]3NS(=O)(=O)c2ccc3ccccc3c2)cc1 | inactive
Cc1noc2c(-c3cccnc3)cc(-c3cccs3)nc12 | inactive
CC1(C)CN(C(=O)c2ccccc2Oc2ccccc2)CC1(C)O (configuration not stated) | inactive
O=C1CC(C(=O)O)C2(CCN(c3cc(C4CC4)ncn3)CC2)N1 (configuration not stated) | inactive
Cc1ccc2nc(C3CCCN(Cc4ccccc4)C3)[nH]c(=O)c2c1 (configuration not stated) | inactive
NC(=O)CCNC(=O)C1=C[C@@H](NC(=O)c2cccs2)[C@@H](O)[C@H](O)C1 | inactive

SMILES | Potency
Cc1noc2c(N3CCOCC3)cc(-c3cccnc3)nc12 | inactive
CC(O)c1cc2n(n1)CCN(C1CCN(C(=O)c3cnccn3)CC1)C2 (configuration not stated) | inactive
COc1cc(CNC(=O)CCC2CCN(S(=O)(=O)c3ccccc3)CC2)cc(OC)c1 | inactive
C[S+](=O)([O-])Nc1cccc(-c2cc(-c3cccnc3)c3cncn3c2)c1 | inactive
COC(=O)c1ccc2nc(C[C@@H]3C[C@@H](C(C)C)[C@H](CN(C)C)C=C3C)[nH]c2c1 | inactive
CC[C@H]1CN(C(=O)Nc2cccc(C(F)(F)F)c2)CC[C@H]1CC(=O)NC1CC1 | inactive
Cc1cc(C(=O)N[C@@H]2CCC[C@@H](C(=O)N3CCN(C)CC3)CC(=O)N(C)C2)no1 | inactive
Cc1noc2c(-c3cccc(O)c3)cc(-c3cccs3)nc12 | inactive
O=C(c1ccccc1)N1CCN2C(=O)N(Cc3ccccc3)C(=O)[C@H]2C1 | inactive
COCC(=O)N[C@H]1CO[C@H]2[C@@H]1OC[C@@H]2Nc1nccc(-c2cccc(C#N)c2)n1 | inactive
O=C1C(c2ccccc2)CC2(CCN(c3cnccn3)CC2)CN1C1CC1 (configuration not stated) | inactive
COc1ccc(-c2cc(N3CCCN(C(=O)c4cnccn4)CC3)n[nH]2)cc1 | inactive
Cc1ccc(-n2nc(C)c([C@@H]3C=C[C@@H](NCc4cccc(C#N)c4)C3)c2C)cc1Cl | inactive
Cc1ccc(C2(O)CCN(C(=O)c3cnn4cc(CCO)cnc34)CC2)nc1 | inactive
CCCS(=O)(=O)N1CCC(Cc2nc(-c3cccnc3)n[nH]2)C1 (configuration not stated) | inactive
COCCO[C@H]1C(=O)N(C2CCN(C(=O)c3cnccn3)CC2)[C@H]1c1ccncc1 | inactive
Cc1cccc(Cl)c1NC(=O)N1CCC2(CC1)C(C(=O)O)CC(=O)N2C (configuration not stated) | inactive
Cn1ccc2c(C(=O)N[C@H](c3cccs3)C3CC(O)C3)cccc21 (some centres not stated) | inactive
COc1cccc(N2C(=O)N[C@@H]3CCN(S(=O)(=O)c4ccccc4)[C@@H]3C2=O)c1 | inactive
CN(Cc1cc(-c2cccs2)n[nH]1)C(=O)c1cn(CCN)nn1 | inactive
CC(C)C[C@@H]1N[C@H](C(=O)NCc2cccs2)Cc2c[nH]c3cccc1c23 | inactive
CS(=O)(=O)N[C@H]1C[C@H]2C(=O)Nc3ccc(-c4ccc5c(c4)OCO5)cc3C(=O)N2C1 | inactive
Cc1cnn(Cc2cc(C(=O)N3CCCCCC3c3nnc(-c4ccccc4)o3)no2)c1 (configuration not stated) | inactive
O=[S+]([O-])(c1cccnc1)N1CCNc2cnc(Nc3ccc(-n4ccnc4)cc3)nc2C1 | inactive
COC(=O)[C@@H](C)NC(=O)[C@H]1CN(C(=O)c2cccnc2)CCN1S(C)(=O)=O | inactive

SMILES | Potency
COc1nc(C)c(C(=O)N2CCC(c3[nH]ncc3-c3ccccc3)CC2)s1 | inactive
CCNC(=O)O[C@@H]1CO[C@H]2[C@@H]1OC[C@@H]2NC(=S)Nc1ccc(N(C)C)cc1 | inactive
CCNC(=O)[C@@H]1C[C@H](NC(=O)c2ccccc2)CN1Cc1scnc1C | inactive
O=C(O)CCCC(=O)N1CCN2C(=O)c3cc(-c4ccco4)ccc3NC(=O)[C@@H]2C1 | inactive
Cc1cccc(N(CC(=O)N[C@H]2CC[C@H]2NC2CCCC2)S(C)(=O)=O)c1 | inactive
COc1cc(=O)n2c(c1C(=O)NC1CCCCCC1)CCCC2 | inactive
CC1=C[C@@H](CNC(=O)c2ccc(F)cc2)[C@H](C(C)C)C[C@H]1CC(=O)N1CCN(C)CC1 | inactive
c1cncc(-c2cnc([C@@H]3COCCN3Cc3ncc[nH]3)[nH]2)c1 | inactive
O=C1Nc2cc(Cl)ccc2C(=O)N2CCN(C(=O)c3ccccc3)C[C@H]12 | inactive
CCCN(CC1CCOC1)C(=O)Nc1cccc(F)c1C (configuration not stated) | inactive
CN1CCOc2c(C(=O)NCCC(N)=O)cc(-c3ccccc3O)cc21 | inactive
O=C(C1CC1)N1CCC2(CC1)CCN(CCc1ccccc1)c1ccccc1O2 | inactive
Cc1ccc2c(C)c(C(=O)N3CC(OCc4ccccc4F)C3)oc2c1 | inactive
O=C(NCc1cc2n(n1)CCN(C1CCCCC1)C2)c1cnn2ccccc12 | inactive
COCCNS(=O)(=O)c1cc(C(=O)O)cc(-c2ccc(OC)c(F)c2)c1 | inactive
O=C(NCc1ccc2c(c1)OCO2)C1CCN(c2cn[nH]c(=O)c2)C1 (configuration not stated) | inactive
O=C(O)C[C@@H]1CCN(C(=O)c2ccco2)C[C@@H]1CCN1CCOCC1 | inactive
COc1cccc(Nc2cc3c(cn2)CN(Cc2cccnc2)CCN3)c1 | inactive
CCCc1cc(C(=O)N[C@@H]2COCC[C@H]2Oc2ccc(C(=O)O)cc2)n[nH]1 | inactive
CN1C[C@H](C(=O)NCc2ccccc2)C[C@H]1c1cccc(C(F)(F)F)c1 | inactive
Cc1nc(C2CCCCN2C(=O)Cc2ccccc2)n[nH]1 (configuration not stated) | inactive
COC(=O)[C@H]1CN(C(=O)c2cccnc2)CCN1C(=O)C1CCCCC1 | inactive
O=C(c1ccc(N2CC3CC(C2)[C@H]2CCCC(=O)N2C3)nc1)N1CCN(c2cccc(Cl)c2)CC1 (some centres not stated) | inactive
CCN1CCN(C2(C(=O)NCCc3ccccc3)Cc3ccccc3C2)CC1 | inactive
Cc1cccc(C(=O)N2CC[C@@H](NC(=O)c3cnccn3)[C@H](O)C2)n1 | inactive

SMILES | Potency
CC(C)(C)c1nnc([C@H]2CCN(Cc3ccco3)C2)o1 | inactive
COC[C@H]1CCCN1C(=O)[C@@H](C)C1CC[C@@]2(C)CC[C@H](NC(=O)CC(C)(C)C)[C@@H](C)[C@@H]2[C@H]1O (some centres not stated) | inactive
O=C(NC1CC(=O)N(CCc2cccc(Cl)c2)C1)c1ccsc1 (configuration not stated) | inactive
O=C(Cc1c[nH]c2ncc(-c3ccc(Cl)cc3)cc12)NCc1cccnc1 | inactive
COCCN1CCCC2(CCN(C(=O)c3ccccc3)C2)C1 (configuration not stated) | inactive
COCCOc1ncccc1-c1noc([C@@H]2CCCN2CC(C)(C)C)n1 | inactive
COCCCNC(=O)N1CC(c2nc(CCOCC3CCOCC3)no2)C1 | inactive
O=C(Cc1c[nH]c2ncc(-c3ccccc3F)cc12)NCc1cccnc1 | inactive
Cc1ccccc1C1CCCN1Cc1ncccc1C(=O)O (configuration not stated) | 13.4 µM (active)
C[C@@]1(O)CCN(c2ncccc2C(=O)c2nccs2)C[C@@H]1O | inactive
Cc1ccc2c(n1)N(C)[C@H](CO)CCN(Cc1cccnc1)C2 | inactive
Cc1nc2c(C(=O)N3CCC(c4cc(CC(=O)O)[nH]n4)CC3)cccc2[nH]1 | 8.42 µM (active)
Cc1ccc(O)c(CN2CC[C@@H](c3ccc(F)cc3)[C@H](O)C2)c1 | inactive
CCc1ncc(C(=O)N2CCN(c3ccc(Cl)c(Cl)c3)CC2)cn1 | inactive
CN(C)C1CCN(c2nc(-c3ccncc3)nc3c2CNC3)C1 (configuration not stated) | inactive
CCc1noc([C@@H]2CC(F)(F)CN2C(=O)c2ccoc2C)n1 | inactive
COCCNC(=O)[C@@H]1CCC[C@@H](NC(=O)C2CC2)CN(C)C(=O)C1 | inactive
CSc1ncccc1C(=O)NC1CCCN(CCCc2ccccc2)C1 (configuration not stated) | inactive
O=C(NCc1nc(-c2ccncc2)n[nH]1)[C@H]1CCC[C@H](O)C1 | inactive
COc1ccc(CC(=O)N2CC(CO)C3(CCNCC3)C2)cc1 (configuration not stated) | inactive
O=C(O)[C@]12CCCN[C@@H]1CCN(Cc1ccc(-c3ccccn3)cc1)C2 | inactive
O=C(N[C@@H]1CCN(Cc2cccc3nonc23)C[C@H]1O)c1cccnc1 | inactive
